Test results published in PubChem BioAssay (Tox21).
Values without a mark were called inactive. The call rests on the fitted dose curve; in most records, active means well fitted curve in the direction sought with a large enough effect in the repeat runs; inconclusive means weak or mixed curves; inactive means flat fitted curve, though single readings scatter.

Test: qHTS assay to test for compound auto fluorescence at 590 nm (red) in HEK293 cells (AID 720679)
Settings: red autofluorescence 540/590 nm; series mostly up to 91.3 µM; fluorescence, % of fluorescent control: at the top concentration
Summary of the method: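 Red-channel autofluorescence (Ex/Em 540/590 nm; Rose Bengal sodium reference) was measured after overnight 37C, 5% CO2 exposure of attached HEK293 cells, 2,000 per well in medium with 10% dialyzed FBS.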
On the % scale 0 is the no-effect control and ±100 the full control effect.

SMILES	fluorescence, % of fluorescent control
CC(=O)Oc1ccc2c(c1)CC[C@@H]1[C@@H]2CC[C@]2(C)[C@@H](O)CC[C@@H]12	0.0559% [at 46 µM]
COC(OC)(C(=O)c1ccccc1)c1ccccc1	0.315%
Cc1ccc(S(=O)(=O)NC2CCCCC2)cc1	0.413%
CC1C2CC(CC2C2CCCC(O)C2)C1(C)C (stereo unspecified)	-0.664%
CC[C@H](NC(=O)c1cc(F)ccc1NS(=O)(=O)c1cccc2cccnc12)c1ccccc1	-0.0428%
COCc1c(C(C)C)nc(C(C)C)c(/C=C/[C@@H](O)C[C@@H](O)CC(=O)O)c1-c1ccc(F)cc1	0.0704% [at 46 µM]
CC(C)c1nnc2ccc(-c3ocnc3-c3cc(F)ccc3F)cn12	0.172%
CC(Cl)C(Cl)Cl (stereo unspecified)	0.12%
Nc1ccc(Cl)cc1[N+](=O)[O-]	-0.11%
NC(=O)Cn1c(=O)cc(CCN2CCN(c3nccc4sccc34)CC2)c2ccc(F)cc21	-0.057%
CC(C)CCCCCOC(=O)CCCCC(=O)OCCCCCC(C)C	0.112%
